Assay outcomes (PubChem)
Rows were chosen to be rich in hits. Some 6.5% of all compounds tested hit in one or more screens of this group.
DPM-DC inhibit: blocks S. pneumoniae diphosphomevalonate decarboxylase | purified DPM-DC, PK/LDH coupled NADH fluorescence | calls only at 10 µM | 65,000 tested, 0.49% active | AID 556;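 active = the 320 compounds with the highest percent inhibition in the single-dose primary screen, excluding strongly autofluorescent ones, cut at about 32% in these data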;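 also: kinetic rate of NADH fluorescence loss reporting ADP formed by the decarboxylase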
Abs 340nm: compounds absorbing at 340 nm; 65,000 tested, under 10 active; fold change at 10 µM; AID 708; compound absorbance at 340 nm, fold over control;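 active = at 10 µM dose, initial 340 nm absorbance at least 2 fold that of control wells; inactive = change under 2 fold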;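 also: initial absorbance extrapolated from kinetic A340 decline of NADH oxidation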
NADH enzymes: blocks coupling enzymes of NAD/NADH assays; IC50, µM (titrated, usually from 10 µM), for inactives: top-dose inhibition; AID 774; 65,000 tested, 0.02% active; coupled PK/LDH NADH assays, four targets;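 active = single-dose screening hits from any of four coupled enzyme assays that gave an IC50 when retested across doses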;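 also: the DPM-DC format reads NADH fluorescence rather than 340 nm absorbance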
Fluor 339 460: intrinsic fluorescence of library compounds, ex339/em460 – biochemical, MLSMR library, data from DPM-DC assay, artefact control, profiling panel. compound autofluorescence, ex339/em460 nm, NADH buffer; stronger effect = higher value; 1 = no-compound wells, NADH background. fluorescence fold increase at 10 µM. 65,000 tested, 5.5% active. AID 709;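 active = at 10 µM, mean starting fluorescence two-fold or more over control wells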;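 also: signal is the first read of a kinetic run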
PMK inhibit: blocks S. pneumoniae phosphomevalonate kinase | purified PMK, PK/LDH-coupled NADH absorbance 340 nm | inhibition, % at 10 µM | 65,000 tested, 0.49% active;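 active = top-ranked compounds by inhibition in the single 10 µM screen, taking a fixed number of the strongest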;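 also: 0% = full reaction with DMSO carrier and 100% = background rate without enzyme reaction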
MK inhibit: S. pneumoniae mevalonate kinase inhibition | purified MK, PK/LDH-coupled NADH absorbance 340 nm | inhibition, % at 10 µM | 65,000 tested, 0.48% active | AID 555;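 active = ranked among the strongest by inhibition in the single 10 µM screen, a fixed top-ranked set picked for dose follow-up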
* hit, by the source's call; i = inactive; · = not tested or not shown; + = active, no number; [ ] = remark or other dose.

SMILES	DPM-DC inhibit	Abs 340nm	NADH enzymes	Fluor 339 460	PMK inhibit	MK inhibit
Cc1cc(C)n2nc(SCC(=O)NCc3ccco3)nc2n1	i	1	13.0%	0.97	30.0*	3.0
COc1ccccc1-n1c(SCC(=O)N2CCCCC2)nnc1-c1ccccc1O	i	1.01	11.0%	1.04	27.0*	5.0
COCC(=O)N(C)c1nnc(-c2ccccn2)s1	i	0.99	3.0%	2.04*	4.0	0.0
CCCCN(C)CCNC(=O)c1c[nH]c2ccc(S(=O)(=O)N(CC)CC)cc2c1=O	i	1.06	13.0%	3.17*	19.0	0.0
COc1ccccc1CNC(=O)C1CCN(S(=O)(=O)N2CC(C)CC(C)C2)CC1 (stereo not given)	i	1.03	12.0%	0.97	25.0*	5.0
O=c1oc2cc(O)ccc2c2oc3cc(O)ccc3c12	·	1.01	5.0%	2.43*	8.0	5.0
COc1ccc2cc(C#N)c(SCC(=O)N3CCCC3)nc2c1	i	1.01	6.0%	1.8	1.0	0.0
COc1ccc2[nH]c(=O)c(CN(C(=O)C3CCCO3)c3ccc(C)cc3)cc2c1 (stereo not given)	i	1.07	17.0%	2.88*	15.0	11.0
NC(=O)C1(N2CCCCC2)CCN(C(=O)NC2CCCCC2)CC1	i	1.01	6.0%	1.13	18.0	0.0
COc1cccc(C2CC(c3ccccc3Cl)n3ncnc3N2)c1 (stereo not given)	i	1	6.0%	1.11	10.0	7.0
CCc1nn2cc(-c3ccccc3)nc2s1	i	1.02	7.0%	1.06	5.0	10.0
CCCC(=O)NCCCc1nc2ccccc2n1C(C)C	i	1.02	2.0%	1.12	0.0	5.0
c1ccc2c(c1)[nH]c1c(N3CCSCC3)ncnc12	·	0.91	10.0%	0.21	14.0	5.0
COCCN(C(=O)CCC(=O)Nc1ccccn1)C(C(=O)NC1CCCC1)c1ccc(OC)cc1 (stereo not given)	i	0.98	4.0%	1.01	24.0	5.0
O=C1NC(c2ccc3c(c2)OCO3)Nc2ccccc21 (stereo not given)	·	0.99	9.0%	4.85*	11.0	6.0
CCOC(=O)CCc1c(C)nc2cc(-c3ccc(F)cc3)[nH]n2c1=O	i	0.99	4.0%	1.36	11.0	8.0
CCOC(=O)c1cc(-c2cccs2)nc2onc(C)c12	·	1.04	6.0%	4.83*	11.0	0.0
O=C(CSc1n[nH]c(-c2ccc(S(=O)(=O)NC3CCCCC3)cc2)n1)N1CCCC1	i	1.08	16.0%	2.97*	14.0	10.0
CC(=NC1CCCCC1)C1=C(O)c2ccccc2C1=O	i	1.14	8.0%	1.1	0.0	0.0
Cc1ccc(C)c(S(=O)(=O)C(C#N)c2nc3ccccc3nc2N2CCCC2)c1 (stereo not given)	·	1.04	3.0%	3.37*	0.0	5.0
COc1ccc(-c2cc(C(F)(F)F)n3nc(C(=O)N4CCCCC4)cc3n2)cc1	·	1.11	4.0%	2.26*	0.0	8.0
Cc1noc(C)c1COC(=O)CCCc1nc2ccccc2s1	i	1.01	5.0%	1.1	9.0	2.0
O=C(Nn1cnnc1)c1ccccc1CCc1ccccc1	i	1.03	8.0%	1.12	10.0	4.0
CCOC(=O)Cc1c(C)nc2cc(-c3ccc(Cl)cc3)[nH]n2c1=O	i	1.07	0.0%	1.53	0.0	1.0
COc1ccc(S(=O)(=O)N2CCC(C(=O)NCc3ccccn3)CC2)cc1C	i	1.02	1.0%	1.07	1.0	3.0
SMILES	DPM-DC inhibit	Abs 340nm	NADH enzymes	Fluor 339 460	PMK inhibit	MK inhibit
CC(=O)Nc1sc(C)c(C)c1C(=O)OC1CCOC1=O (stereo not given)	i	1.05	0.0%	1.18	0.0	0.0
CCN(Cc1cc2cc(OC)ccc2[nH]c1=O)C(=O)c1ccncc1	i	1.02	5.0%	1.84	9.0	3.0
Cc1ccc(CNC(=O)c2cn(C3CCCC3)c(=O)c3c2c2ccccc2n3C)o1	·	1.05	11.0%	2.12*	19.0	2.0
Cc1ccc(-c2nc3ncccn3c2NC(=O)C2CC2)cc1	·	1.1	3.0%	5.05*	4.0	2.0
c1ccc2c3c(cc(N4CCOCC4)c2c1)OC1(N2CCOCC2)CCCCC1O3 (stereo not given)	·	1.03	10.0%	3.88*	7.0	12.0
COCCCNC(=O)C1C2C=CC3(CN(Cc4ccc(C)cc4)C(=O)C13)O2 (stereo not given)	i	1.01	12.0%	0.85	25.0*	0.0
CC(C)OC(=O)c1c(F)c(F)c(N2CCOCC2)c(F)c1F	i	1.05	1.0%	1.1	3.0	1.0
CCOC(=O)c1sc(=NC(=O)c2ccc(S(=O)(=O)N3CCOCC3)cc2)n(C)c1C	i	1.06	9.0%	1.65	14.0	8.0
CCOC(=O)C1CCCN(Cc2cc(OC)c(O)c(OC)c2)C1 (stereo not given)	i	1.06	17.0%	1.11	0.0	50.0*
COc1ccccc1CNC(=O)c1cnc2sccn2c1=O	i	1.15	4.0%	1.15	6.0	1.0
CCOC(=O)c1cc2c(=O)n3cccc(C)c3nc2n(CCc2ccc(OC)c(OC)c2)c1=N	i	1.03	7.0%	1.24	12.0	10.0
Brc1ccc(-c2nnc3n2-c2ccccc2CC3)cc1	i	1.01	3.0%	1.09	9.0	1.0
O=C(OCC(=O)N1CCN(C(=O)c2ccco2)CC1)c1ccccc1OCc1ccc(Cl)cc1	i	1	3.0%	1.07	9.0	0.0
COc1ccc(-c2nc(C#N)c(NCC3CCCO3)o2)cc1 (stereo not given)	·	1.06	2.0%	2.27*	0.0	4.0
O=c1c2c3nc4ccccc4nc3n(CC3CCCO3)c2ncn1CCc1ccccc1 (stereo not given)	·	1	6.0%	2.91*	11.0	9.0
CCOC(=O)c1cnc(SCC(=O)N2CCN(C(=O)c3ccco3)CC2)nc1N	i	1.01	8.0%	1.08	25.0*	0.0
COc1cc2c(C#N)c(N3CCN(c4ccccc4OC)CC3)nc(N)c2c(N)n1	+[fluoresces]	1.01	3.0%	2.38*	0.0	12.0
CCOC(=O)C1=C(C)NC(=O)NC1c1c(OCC(=O)N2CCCCC2)ccc2ccccc12 (stereo not given)	i	1.06	6.0%	1.12	11.0	8.0
COc1cccc(N2CC(C(=O)Nc3ccc(C(=O)OC(C)C)cc3)CC2=O)c1 (stereo not given)	i	1.03	7.0%	1.08	4.0	10.0
Cc1cc(C)c(NC(=O)C2CSCCS2)c(C)c1 (stereo not given)	i	0.98	3.0%	1.02	16.0	0.0
N#Cc1nc(-c2cccs2)oc1NCC1CCCO1 (stereo not given)	·	1.09	1.0%	2.26*	0.0	2.0
CCOC(=O)c1ccccc1NC1OC(=O)c2ccccc21 (stereo not given)	·	1.04	8.0%	3.63*	16.0	0.0
CCC(=O)N(Cc1cc2cc(OC)ccc2[nH]c1=O)c1ccc(C)cc1C	i	1.03	10.0%	3.09*	15.0	6.0
COc1ccc(-c2cc(C(F)(F)F)nc(SCC(=O)Nc3cc(C)on3)n2)cc1OC	·	1.08	10.0%	3.78*	12.0	8.0
O=C(Nc1cc(Cl)ccc1O)c1cc2n(n1)C(C(F)(F)F)CC(c1ccc3c(c1)OCO3)N2 (stereo not given)	i	1.05	5.0%	1.21	9.0	7.0
CC1=NC(C(F)(F)F)(C(F)(F)F)C(C#N)=C(C)N1	i	1.05	2.0%	1.12	5.0	0.0
CN(C(=O)c1ccncc1)c1nnc(-c2ccncc2)s1	·	0.98	8.0%	3.62*	9.0	7.0
